Test results published in PubChem BioAssay (Tox21).
Records with an inconclusive call do not appear. Calls of active or inactive are those of the source. Unless noted, calls come from the whole dose curve.

Assays:
[1] = qHTS assay to identify small molecule antagonists of the peroxisome proliferator-activated receptor delta (PPARd) signaling pathway - cell viability counter screen (AID 743213; active = well fitted curve in the direction sought with a large enough effect in the repeat runs; an effect the other way counts as inactive or inconclusive; note: nearly all actives have a fitted effect of over 50% in size)
Summary of the method: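 PPARd-bla HEK293H cells (3000/well) got compound plus 300 nM L165041 agonist for 17 h at 37 C. Viability in the same wells came from CellTiter-Glo luminescence after 30 min at room temperature.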

[2] = biological target: Peroxisome proliferator-activated receptor delta (Homo sapiens) (UniProt Q03181); assay: qHTS assay to identify small molecule antagonists of the peroxisome proliferator-activated receptor delta (PPARd) signaling pathway (AID 743215; active = well fitted inhibition curve with a large enough effect in the signal ratio in the repeat runs, not every such curve was filed as active; the % refers to the signal ratio;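 note: cells stimulated with agonist L165041 at 300 nM final during compound exposure; series mostly up to about 62 µM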)
Peroxisome proliferator-activated receptor delta (Homo sapiens), sequence (Q03181 whole entry, looked up): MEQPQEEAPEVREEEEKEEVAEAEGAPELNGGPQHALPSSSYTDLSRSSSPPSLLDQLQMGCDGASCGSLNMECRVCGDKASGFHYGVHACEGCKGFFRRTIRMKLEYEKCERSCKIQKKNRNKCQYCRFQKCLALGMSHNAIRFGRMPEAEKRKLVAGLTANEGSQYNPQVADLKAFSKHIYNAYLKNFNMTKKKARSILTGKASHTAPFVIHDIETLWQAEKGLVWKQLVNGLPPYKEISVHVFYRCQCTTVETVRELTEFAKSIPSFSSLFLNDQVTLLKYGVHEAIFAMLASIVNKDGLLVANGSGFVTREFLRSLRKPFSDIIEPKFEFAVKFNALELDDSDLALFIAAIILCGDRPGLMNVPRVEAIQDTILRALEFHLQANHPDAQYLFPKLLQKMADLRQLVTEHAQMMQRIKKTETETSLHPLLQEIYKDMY
Summary of the method: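 Read-out is beta-lactamase FRET fluorescence, measured 2 h after substrate addition at room temperature. Beforehand, UAS-bla HEK293H cells carrying the PPARd reporter were exposed to compounds with L165041 at 300 nM final for 17 h at 37 C.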

[3] = biological target: Bile acid receptor (Homo sapiens) (UniProt Q96RI1); assay: qHTS assay to identify small molecule antagonists of the farnesoid-X-receptor (FXR) signaling pathway (AID 743217; active = well fitted inhibition curve with a large enough effect in the signal ratio in the repeat runs, not every such curve was filed as active; the % refers to the signal ratio)
Bile acid receptor (Homo sapiens), sequence (Q96RI1 whole entry, looked up): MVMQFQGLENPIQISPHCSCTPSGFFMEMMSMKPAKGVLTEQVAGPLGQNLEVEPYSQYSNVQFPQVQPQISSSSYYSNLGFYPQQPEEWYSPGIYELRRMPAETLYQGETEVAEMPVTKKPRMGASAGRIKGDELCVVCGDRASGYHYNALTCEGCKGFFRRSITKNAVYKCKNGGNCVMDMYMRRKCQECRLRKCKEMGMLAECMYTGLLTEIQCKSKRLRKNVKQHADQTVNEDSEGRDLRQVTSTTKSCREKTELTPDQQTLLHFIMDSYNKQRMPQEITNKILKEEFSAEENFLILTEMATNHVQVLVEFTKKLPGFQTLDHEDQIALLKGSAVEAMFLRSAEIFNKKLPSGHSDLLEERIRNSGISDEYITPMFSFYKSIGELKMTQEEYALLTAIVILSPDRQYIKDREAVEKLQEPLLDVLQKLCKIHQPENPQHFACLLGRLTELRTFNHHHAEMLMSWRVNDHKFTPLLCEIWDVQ
Summary of the method: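 HEK 293T FXR-UAS-bla, 5000 cells/well; compound + CDCA 50 uM final; 16 h, 37 °C; B/G FRET substrate 2 h RT; fluorescence.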

[4] = qHTS assay to identify small molecule agonists of the farnesoid-X-receptor (FXR) signaling pathway - cell viability counter screen (AID 743218; active = well fitted curve in the direction sought with a large enough effect in the repeat runs; an effect the other way counts as inactive or inconclusive; note: nearly all actives have a fitted effect of over 45% in size)
Summary of the method: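 HEK 293T FXR-bla cells; 5 h pre-incubation, 16 h compound exposure at 37 C; LiveBLAzer substrate 2 h RT, then CellTiter-Glo 30 min RT, luminescence.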

[5] = biological target: Bile acid receptor (Homo sapiens) (UniProt Q96RI1); assay: qHTS assay to identify small molecule agonists of the farnesoid-X-receptor (FXR) signaling pathway (AID 743220; active = well fitted activation curve with a large enough effect in the signal ratio in the repeat runs, not every such curve was filed as active; the % refers to the signal ratio)
Summary of the method: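 Beta-lactamase reporter under UAS control in GeneBLAzer FXR HEK 293T cells (5000/well) measured with LiveBLAzer FRET substrate after 2 h at room temperature. Compound exposure lasted 16 h at 37C.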

[6] = qHTS assay to identify small molecule antagonists of the farnesoid-X-receptor (FXR) signaling pathway - cell viability counter screen (AID 743221; active = well fitted cell-killing curve with a large enough effect in the repeat runs, not every such curve was filed as active; note: nearly all actives have a fitted effect of over 50% in size)
Summary of the method: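 Cytotoxicity is taken from ATP luminescence (CellTiter-Glo, 30 min, room temperature) in FXR-bla HEK 293T cells previously incubated 16 h at 37 C with compound and chenodeoxycholic acid at 50 uM final.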

[7] = biological target: Vitamin D3 receptor (Homo sapiens) (UniProt P11473); assay: qHTS assay to identify small molecule agonists of the vitamin D receptor (VDR) signaling pathway (AID 743222)
Vitamin D3 receptor (Homo sapiens), sequence (P11473 whole entry, looked up): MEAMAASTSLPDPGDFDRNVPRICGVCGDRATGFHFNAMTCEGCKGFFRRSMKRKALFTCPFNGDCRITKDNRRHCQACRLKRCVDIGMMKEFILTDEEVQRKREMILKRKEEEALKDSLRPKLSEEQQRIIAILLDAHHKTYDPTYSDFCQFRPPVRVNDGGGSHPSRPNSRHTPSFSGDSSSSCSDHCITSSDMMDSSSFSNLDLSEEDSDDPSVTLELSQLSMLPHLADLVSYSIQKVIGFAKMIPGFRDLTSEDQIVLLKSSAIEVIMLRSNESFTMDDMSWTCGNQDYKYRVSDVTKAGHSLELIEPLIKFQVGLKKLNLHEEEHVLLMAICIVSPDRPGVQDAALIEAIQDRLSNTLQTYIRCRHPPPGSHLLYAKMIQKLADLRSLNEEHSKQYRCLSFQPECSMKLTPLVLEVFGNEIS
Summary of the method: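 VDR-bla cells, 2,000/well; 4 h preincubation 37C; cpd (DMSO) 16 h; LiveBLAzer B/G substrate 2 h RT; fluorescence intensity read.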

[8] = biological target: Vitamin D3 receptor (Homo sapiens) (UniProt P11473); assay: qHTS assay to identify small molecule antagonists of the vitamin D receptor (VDR) signaling pathway (AID 743223; active = well fitted inhibition curve with a large enough effect in the signal ratio in the repeat runs, not every such curve was filed as active; the % refers to the signal ratio)
Summary of the method: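 Quantitative HTS in VDR-bla reporter cells stimulated with 1alpha,25-dihydroxyvitamin D3, 3 nM final. Compound exposure 16 h, 37C, 5% CO2. Read-out: beta-lactamase FRET substrate fluorescence, 2 h RT.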

[9] = qHTS assay to identify small molecule agonists of the vitamin D receptor (VDR) signaling pathway - cell viability counter screen (AID 743224; active = well fitted curve in the direction sought with a large enough effect in the repeat runs; an effect the other way counts as inactive or inconclusive; note: series mostly up to about 63 µM; nearly all actives have a fitted effect of over 50% in size)
Summary of the method: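 Luminescence from CellTiter-Glo, read after 30 min at room temperature, reports viability of VDR-bla cells treated with compounds for 16 h at 37C in the wells used for the beta-lactamase FRET read.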

[10] = qHTS assay to identify small molecule antagonists of the vitamin D receptor (VDR) signaling pathway - cell viability counter screen (AID 743225; active = well fitted curve in the direction sought with a large enough effect in the repeat runs; an effect the other way counts as inactive or inconclusive; note: nearly all actives have a fitted effect of over 50% in size)
Summary of the method: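 Same-well multiplex: following 16 h treatment of HEK 293T cells carrying a UAS-driven beta-lactamase reporter with compound and agonist (3 nM final), and a 2 h FRET substrate step, CellTiter-Glo was added and luminescence read after 30 min.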

[11] = qHTS assay to identify small molecule agonists of the NFkB signaling pathway (AID 1159509; active = well fitted curve in the direction sought with a large enough effect in the signal ratio in the repeat runs, not every such curve was filed as active; the % refers to the signal ratio; note: series mostly up to about 61 µM)
Summary of the method: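 NFkB-bla ME-180 cells carry a beta-lactamase reporter under an NF-kB response element. They were plated overnight, then exposed to compounds for 5 h at 37 C. Read-out is LiveBLAzer FRET after 1.5 hr at room temperature (405 nm excitation; 460/530 nm emission).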

[12] = qHTS assay to identify small molecule agonists of the NFkB signaling pathway - cell viability counter screen (AID 1159515); note: series mostly up to about 61 µM; nearly all actives have a fitted effect of over 55% in size
Summary of the method: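 Luminescence from CellTiter-Glo (30 min, room temperature) gives viability, measured in the same wells as the beta-lactamase reporter read. Cells were NFkB-bla ME-180, 2,000 per well, treated 5 hr with compounds.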

[13] = qHTS assay to identify small molecule agonists of the endoplasmic reticulum stress response signaling pathway (AID 1159516; active = well fitted activation curve with a large enough effect in the signal ratio in the repeat runs, not every such curve was filed as active; the % refers to the signal ratio)
Summary of the method: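 Read-out is beta-lactamase cleavage of a FRET substrate (405 nm excitation; 460 and 530 nm emissions) in ESRE-bla HeLa cells after a 5 hr compound exposure at 37 C. Substrate incubation ran 2 hr at room temperature.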

[14] = qHTS assay to identify small molecule agonists of the endoplasmic reticulum stress response signaling pathway - cell viability counter screen (AID 1159517)
Summary of the method: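 HeLa cells carrying an ESRE-driven beta-lactamase reporter receive compound for 5 hr at 37 C. Cell viability is then gauged with CellTiter-Glo by luminescence, 30 min at room temperature.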

[15] = qHTS assay to identify small molecule antagonists of the retinoid-related orphan receptor gamma (ROR-gamma) signaling pathway - cell viability counter screen (AID 1159520; active = well fitted curve in the direction sought with a large enough effect in the repeat runs; an effect the other way counts as inactive or inconclusive; note: nearly all actives have a fitted effect of over 50% in size)
Summary of the method: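 Cytotoxicity was read from cellular ATP (CellTiter-Glo luminescence) after 16 hr at 37 C with 1 uM doxycycline induction. The inducer was added 2 hr after compound transfer to Tet-on ROR gamma CHO cells.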

[16] = biological target: Nuclear receptor ROR-gamma (Homo sapiens) (UniProt P51449); assay: qHTS assay to identify small molecule antagonists of the retinoid-related orphan receptor gamma (ROR-gamma) signaling pathway (AID 1159521; active = well fitted curve in the direction sought with a large enough effect in the repeat runs; an effect the other way counts as inactive or inconclusive)
Summary of the method: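 Inducible-expression reporter assay: doxycycline (1 uM final) switched on RORγ in CHO cells bearing a ROR response element-luciferase construct, with test compounds present from 2 h beforehand. Decreased luminescence after 16 h defined antagonist activity.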

[17] = qHTS assay to identify small molecule agonists of the AP-1 signaling pathway - cell viability counter screen (AID 1159525); note: nearly all actives have a fitted effect of over 55% in size
Summary of the method: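 Luminescent ATP readout (Cell Titer Glo, 30 min RT), normalised to DMSO and tetra n-octyl ammonium bromide controls. Cells were ME-180 AP-1-bla in 0.5% dialyzed FBS Opti-MEM, with a 5 h, 37 °C compound exposure.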

[18] = qHTS assay to identify small molecule agonists of the AP-1 signaling pathway (AID 1159526)
[19] = biological target: Retinoic acid receptor RXR-alpha (Homo sapiens) (UniProt P19793); assay: qHTS assay to identify small molecule agonists of the RXR signaling pathway (AID 1159527); note: nearly all actives have a fitted effect of over 35% in size
Retinoic acid receptor RXR-alpha (Homo sapiens), sequence (P19793 whole entry, looked up): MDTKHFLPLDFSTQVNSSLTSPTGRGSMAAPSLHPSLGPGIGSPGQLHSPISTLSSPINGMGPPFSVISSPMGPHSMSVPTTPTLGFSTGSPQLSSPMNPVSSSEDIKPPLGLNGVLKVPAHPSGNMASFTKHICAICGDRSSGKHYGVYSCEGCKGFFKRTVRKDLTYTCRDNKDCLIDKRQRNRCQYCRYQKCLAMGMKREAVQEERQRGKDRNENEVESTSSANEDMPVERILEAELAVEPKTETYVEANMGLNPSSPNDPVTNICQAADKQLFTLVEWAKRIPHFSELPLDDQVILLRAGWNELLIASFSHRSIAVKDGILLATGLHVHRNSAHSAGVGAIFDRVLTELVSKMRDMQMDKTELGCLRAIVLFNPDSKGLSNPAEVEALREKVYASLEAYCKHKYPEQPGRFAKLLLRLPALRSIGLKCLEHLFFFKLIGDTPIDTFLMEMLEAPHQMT
Summary of the method: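 Compounds in DMSO were added to RXR-alpha-UAS-bla HEK 293T cells kept in 2% charcoal-stripped serum, and incubated 16 hr at 37 C with 5% CO2. Reporter signal came from a 2 hr B/G FRET substrate step.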

[20] = biological target: Peroxisome proliferator-activated receptor delta (Homo sapiens) (UniProt Q03181); assay: qHTS assay to identify small molecule agonists of the peroxisome proliferator-activated receptor delta (PPARd) signaling pathway (AID 743212)
Summary of the method: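 HEK293H PPARd-bla cells; 5 h preincubation 37 C/5% CO2; compound (DMSO) 37 C; LiveBLAzer B/G FRET substrate 2 h RT; fluorescence intensity.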

Measured: Potency

CC(CC(=O)O)CC(C)(C)C (centres undefined)
not listed: [20]
inactive: all other assays above

CCC(O)C(C)(C)C (centres undefined)
not listed: [3] | [4] | [7] | [8] | [20]
inactive: all other assays above

NS(=O)(=O)c1cc2c(cc1Cl)NC(C(Cl)Cl)NS2(=O)=O (centres undefined)
not listed: [2] | [4] | [8]
inactive: all other assays above

CCN1CN(CC)CN(CC)C1
not listed: [4] | [7] | [8] | [20]
inactive: all other assays above

CCCCC(CC)COC(=O)c1ccccc1 (centres undefined)
not listed: [3] | [4] | [5] | [7]
inactive: all other assays above

CC1=NN(c2ccc(S(=O)(=O)O)cc2)C(=O)C1N=Nc1ccccc1 (centres undefined)
not listed: [3] | [4] | [5] | [8] | [20]
inactive: all other assays above

NC(=O)C1(N2CCCCC2)CCN(CCCC(=O)c2ccc(F)cc2)CC1
not listed: [3] | [5] | [8] | [20]
inactive: all other assays above

COc1cc2c3cc1Oc1cc(ccc1O)C[C@@H]1c4c(cc(OC)c(O)c4Oc4ccc(cc4)C[C@@H]3N(C)CC2)CC[N+]1(C)C
not listed: [3] | [4]
inactive: all other assays above

C[C@H](CCC(=O)NCC(=O)O)[C@H]1CC[C@H]2[C@@H]3[C@H](O)C[C@@H]4C[C@H](O)CC[C@]4(C)[C@H]3C[C@H](O)[C@]12C
not listed: [2] | [10] | [20]
inactive: all other assays above

CCCO
not listed: [3] | [5] | [8] | [20]
inactive: all other assays above

CC(=O)OC[C@H]1O[C@@H](OC(C)=O)[C@H](OC(C)=O)[C@@H]1OC(C)=O
not listed: [1]
inactive: all other assays above

C1CCN2C[C@@H]3C[C@@H](CN4CCCC[C@@H]34)[C@H]2C1
not listed: [3] | [5] | [20]
inactive: all other assays above

CC(Cl)COP(=O)(OCC(C)Cl)OCC(C)Cl (centres undefined)
not listed: [3] | [4] | [5]
inactive: all other assays above

CCCCCCCC/C=C\CCCCCCCC(=O)OC[C@@H](O)[C@H]1OC[C@H](O)[C@H]1O
not listed: [3] | [5] | [10] | [20]
inactive: all other assays above
